Screening results from PubChem BioAssay.
The list is not random: actives were taken first. Their share in the collection is about 9.3%.
NADH coupling: blocks coupling enzymes of NAD/NADH assays; IC50, µM (series often up to 10 µM); coupled PK/LDH NADH assays, four targets; actives 0.02% (n = 65,000);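 active = single-dose screening hits from any of four coupled enzyme assays that gave an IC50 when retested across doses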;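 note: the DPM-DC format reads NADH fluorescence rather than 340 nm absorbance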
M1 antagonist: antagonists of rat M1 muscarinic receptor; B-score at 10 µM; actives 3.4% (n = 64,000); CHO-M1 cells, Fluo-4 calcium, ACh EC80 antagonist mode; hits give low values; P08482;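 active = calcium fluorescence response, raw or row-and-column corrected B-score, differing from the plate sample mean either way at a set confidence level, mostly lower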
Target sequence (P08482 whole entry, looked up): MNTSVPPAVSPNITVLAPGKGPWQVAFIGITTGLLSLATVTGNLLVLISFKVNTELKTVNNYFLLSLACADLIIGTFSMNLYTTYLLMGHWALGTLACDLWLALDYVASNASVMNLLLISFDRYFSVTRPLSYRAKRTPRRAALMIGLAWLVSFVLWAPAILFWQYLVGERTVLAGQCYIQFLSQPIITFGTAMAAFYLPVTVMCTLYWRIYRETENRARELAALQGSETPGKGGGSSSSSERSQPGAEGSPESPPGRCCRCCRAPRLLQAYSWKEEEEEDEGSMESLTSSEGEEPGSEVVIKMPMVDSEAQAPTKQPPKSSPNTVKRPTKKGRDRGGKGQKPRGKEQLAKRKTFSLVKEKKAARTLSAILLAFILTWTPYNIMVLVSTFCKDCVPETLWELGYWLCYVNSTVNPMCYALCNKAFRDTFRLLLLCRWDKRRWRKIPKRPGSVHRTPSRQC
A340 absorber: compound absorbs light at 340 nm; compound absorbance at 340 nm, fold over control; fold change at 10 µM; 65,000 tested, under 10 active; AID 708;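 active = at 10 µM dose, initial 340 nm absorbance at least 2 fold that of control wells; inactive = change under 2 fold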;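 note: initial absorbance extrapolated from kinetic A340 decline of NADH oxidation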
Autofluor 339: intrinsic fluorescence of library compounds, ex339/em460 – biochemical, MLSMR library, data from DPM-DC assay, artefact control, profiling panel; compound autofluorescence, ex339/em460 nm, NADH buffer; hits give high values; 1 = no-compound wells, NADH background; fluorescence fold increase at 10 µM; actives 5.5% (n = 65,000);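 active = at 10 µM, mean starting fluorescence two-fold or more over control wells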;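 note: signal is the first read of a kinetic run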
Htt clearance: mutant huntingtin protein clearance; HeLa Exon1htt(103Q)mCFP, aggregate imaging; zero = plate's median compound well; AID 853; actives 0.42% (n = 47,000); inhibition, % at 1.5 µM;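 active = inhibition of aggregate fluorescence above about 70%, also judged a hit by eye on the cell image, limit read from the data, passing the limit was not always enough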;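 note: cells exposed to compound for three days before fixation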
M1 agonist: M1 muscarinic receptor agonism; CHO-M1 cells, Fluo-4 calcium fluorescence, agonist mode; hits give high values; B-score at 10 µM; actives 3% (n = 64,000); AID 626;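 active = fluorescence rise, raw or as B-score row- and column-corrected plate score, outside the 99.7% band of its plate's samples, either direction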
M1 antag conf: M1 muscarinic receptor (rat) antagonism, confirmed; shares compounds with M1 antagonist; AID 677; actives 43% (n = 1,700); calcium response (max-min fluorescence) at 10 µM; CHO-M1 cells, Fluo-4 calcium, ACh EC80 antagonism; hits give low values;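 active = calcium response below the same-plate mean of wells given acetylcholine alone at its 80%-effect dose, minus 3 SD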
mGluR4 antag: selectivity test for M1 antagonists: human mGluR4 receptor; actives 0.9% (n = 1,700); fluorescence response (max-min) at 10 µM; AID 678; shares compounds with M1 antagonist; CHO-mGluR4 calcium flux, Fluo-4 fluorescence, glutamate EC80; hits give low values;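 active = fluorescence response below the plate's average for near-maximal glutamate wells, less 3 SD of those wells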;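 note: raw unnormalized fluorescence span taken in the window right after glutamate addition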
Hits are given with their value; - = inactive; . = no result given.

SMILES	NADH coupling	M1 antagonist	A340 absorber	Autofluor 339	Htt clearance	M1 agonist	M1 antag conf	mGluR4 antag
CC1(C)CC(=O)C(C=Nc2ccc(O)cc2)=C(O)C1	-	-2.2	-	-	-	-	-	-
c1ccc(-c2noc(-c3ccco3)n2)nc1	-	-	-	-	-	-	.	.
CCC(C)(C)n1nnnc1C(c1cc2cc3c(cc2[nH]c1=O)OCO3)N1CCCCC1 (configuration not stated)	.	.	.	.	-	.	.	.
O=c1c2ccccc2n(Cc2ccc(F)cc2)c(=O)n1C1CCCC1	-	-14	-	-	.	-	-	-
COc1ccc(CCNC(=O)CSc2nc3ccccc3o2)cc1	.	.	.	.	-	.	.	.
CCOC(=O)/C=C1\SCC(=O)N1CC(=O)NC1CCCCC1	-	-	-	-	.	-	.	.
Cc1ccc(-c2nnc(SCC(=O)Nc3nc4c(s3)CCCC4)n2C)cc1	-	-2.4	-	-	.	-	-	-
Cc1cc(N2CCCCC2)n2nc(C)c(-c3ccccc3)c2n1	-	-	-	-	-	-	.	.
CCc1cc2c3c(c(=O)oc2cc1OC)CCCC3	-	-1.8	-	3.8	-	-	-	-
COc1cccc(N2C(=O)C3C(C2=O)C2C=CC3C23CC3)c1 (configuration not stated)	-	-3.1	-	-	-	-	-	-
Cc1ccc(-n2c(O)c(C=NC3CCS(=O)(=O)C3)c3ccccc3c2=O)cc1 (configuration not stated)	.	.	.	.	-	.	.	.
CC(C)(C)c1cnnn1-c1ccc(NC(=O)c2ccc(Br)o2)cc1	-	-2.3	-	-	.	-	560	-
Clc1cc(Br)ccc1OCCOCCN1CCOCC1	-	-0.73	-	-	-	-	-	-
O=C(c1ccco1)c1n[nH]nc1-c1ccccc1	-	-	-	-	-	-	.	.
CC(C)(C)n1nnnc1C(c1cccnc1)N(Cc1ccccc1)Cc1cccs1 (configuration not stated)	.	.	.	.	-	.	.	.
Cc1cc(C)n(-c2c(F)c(F)c(CN3CCCCC3)c(F)c2F)n1	-	-2.5	-	-	.	-	-	-
COc1cccc(C(=O)Nc2ncc3c(n2)CC(C)CC3=O)c1 (configuration not stated)	-	-	-	-	-	-	.	.
Cc1nnc(SCc2cccs2)[nH]c1=O	-	-	-	-	.	-	.	.
CC(=O)c1ccccc1Oc1nc(CN2CCOCC2)nc2scc(-c3cccs3)c12	-	-2.3	-	-	.	-	478	-
Cc1cc(C(=O)OCC(=O)N2CCN(c3ccccc3)CC2)c2ccccc2n1	-	-	-	-	-	-	.	.
O=C(c1ccc2nc(N3CCCCC3)sc2c1)N1CCN(Cc2ccc3c(c2)OCO3)CC1	-	-0.95	-	-	.	-	-	-
CCc1nc(NCCN2CCOCC2)c2oc3ccccc3c2n1	-	-	-	-	.	-	.	.
O=C(CN1CCOCC1)OCCCC1CCCCC1	-	-3.9	-	-	-	-	-	-
C=CCC1(O)C(=O)N2C(=C1C(=O)N1CCOCC1)c1ccccc1CC2(C)C (configuration not stated)	-	-	-	-	.	-	.	.
CC(C)=CCCC(C)CN(C)CCc1ccccn1 (configuration not stated)	-	-3.1	-	-	.	-	569	-
SMILES	NADH coupling	M1 antagonist	A340 absorber	Autofluor 339	Htt clearance	M1 agonist	M1 antag conf	mGluR4 antag
CCOc1ccccc1C1C(C#N)=C(SCC(=O)OC)NC(=O)C1C(=O)OC (configuration not stated)	-	-2.8	-	-	.	-	-	-
COc1cccc(CNC(=O)CCn2c(=O)oc3ccccc32)c1	-	-3.5	-	-	-	-	-	-
Cc1noc(/C=C/N(C)C)c1S(=O)(=O)N1CCCC(C(=O)NC2CCCCC2)C1 (configuration not stated)	-	-2.3	-	-	.	-	-	-
C=CCNC(=S)Nc1sc2c(c1C(=O)OCC)CC(C(C)C)OC2 (configuration not stated)	.	.	.	.	-	.	.	.
CCCCn1cnc2sc3c(c2c1=N)CCCC3	-	-2.5	-	-	.	-	-	-
Oc1c(C(c2ccco2)N2CCN(C(c3ccccc3)c3ccccc3)CC2)sc2ncnn12 (configuration not stated)	-	-3.4	-	-	.	-	512	-
CC(C)(C)n1nnnc1C(c1cccs1)N(Cc1ccccc1)Cc1cccnc1 (configuration not stated)	-	-4.7	-	-	-	-	377	-
Cc1cc(C(=O)N(C)Cc2ccc(Br)cc2)no1	-	-7.8	-	-	.	-	-	-
COc1ccc(OC)c(C(=O)COC(=O)c2ccccc2O)c1	-	-	-	-	-	-	.	.
CC(C)C(NC(=O)OC(C)(C)C)C(=O)N1CCCC1C(=O)NC(Cc1ccccc1)C(N)=O (configuration not stated)	-	-	-	-	-	-	.	.
CCOC(=O)CSc1nnc(Cn2nnc(-c3ccccc3)n2)n1C	-	-	-	-	.	-	.	.
CSc1nnc2c(n1)OC(C1CC=C(C)CC1)Nc1ccccc1-2 (configuration not stated)	-	-	-	-	.	-	.	.
CN(C1CCCCC1)S(=O)(=O)c1ccc(S(=O)(=O)N2CCCC2)cc1	-	-3.3	-	-	.	-	327	-
CCCOc1ccc2oc(=O)c3c(c2c1)CCCN3C(=O)CN1CCN(c2ncccn2)CC1	-	-	-	-	-	-	.	.
COc1ccc2cc(CN(CCO)C(=O)c3ccccc3F)c(=O)[nH]c2c1	-	-2.7	-	-	.	-	-	-
CCCCC(=O)Nc1ccccc1C#N	-	-	-	-	.	-	.	.
Cc1nnc(SCC(=O)Nc2nccs2)s1	-	-	-	-	.	-	.	.
CCCc1nc(SCc2ccccn2)c2c(=O)n(C)c(=O)n(C)c2n1	-	-1.4	-	-	-	-	405	-
Cc1ccccc1-n1c(C)nnc1SCC(=O)N1CC(=O)Nc2ccccc21	-	-	-	-	.	-	.	.
CCN(C(=O)c1coc(=O)c2ccccc12)c1cc(OC)ccc1OC	-	.	-	-	-	.	.	.
CCOC(=O)c1c(-c2cccs2)csc1NC(=O)c1ccco1	-	-	-	-	-	-	.	.
Nc1nc2n(n1)C(c1ccco1)CC(c1ccccc1)N2 (configuration not stated)	-	-	-	-	-	-	.	.
Cc1ccc(Cl)cc1N1CCN(C(c2ccc(C#N)cc2)c2nnnn2C2CCCC2)CC1 (configuration not stated)	-	-4.1	-	-	-	-	-	-
Nc1c(S(=O)(=O)c2cccs2)c2nc3ccccc3nc2n1/N=C/c1cccc(O)c1	-	-14	-	4	.	-	-	-
COCCCNC(=O)c1ccc(CS(=O)(=O)c2ccc(OC)cc2)o1	-	-	-	-	.	-	.	.
Cc1cc(N2CCN(c3ccccn3)CC2)n2cc(-c3ccccc3)nc2n1	.	.	.	.	-	.	.	.
COC(=O)c1sc2nc3c(cc2c1N)C(=O)CC(C)(C)C3	-	-	-	-	-	-	.	.
CCOC(=O)CNC(=O)C(Cc1ccccc1)NS(=O)(=O)c1cccs1 (configuration not stated)	-	-	-	-	.	-	.	.
